TTR transcr act = TTR transcription activation, primary screen | SH-SY5Y TTR promoter Gaussia luciferase, luminescence; 100% = recombinant luciferase protein wells | AID 1117267 | activation, % at 16.7 µM | 1.3% of 92,000 active;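 active = activation above the mean of all tested compounds plus 3 SD, cut at about 9.5% in these data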;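 note: cells exposed to compounds for one day before reading; 0% = median of all test compound wells on the plate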
HuH7 TTR inh = decreases TTR transcription in HuH7 cells in activator counter-screen; 4% of 1,100 active; shares compounds with TTR transcr act; inhibition, % at 16.7 µM; HuH7 TTR promoter-Gaussia luciferase reporter, luminescence;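 active = average inhibition above the solvent-only control wells' mean plus 3 SD, cut at about 15% in these data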;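 note: 0% = cells with DMSO only and 100% = cells with inhibitor control FD; inhibitors lower well luminescence so higher value means more inhibition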
TTR up confirm = confirmation of human transthyretin transcription activators; shares compounds with TTR transcr act; SHSY5Y TTR promoter Gaussia luciferase, luminescence; 100% = purified Lucia enzyme wells, no cells; activation, % at 16.7 µM; 1,100 tested, under 10 active; AID 1117280;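 active = mean activation above a set limit taken from the earlier primary screen, cut at about 11% in these data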;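 note: 0% = DMSO-treated cells and 100% = recombinant Lucia luciferase without cells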
* marks the source's active call; other numbers are inactive results. This is one part of a sample in which hits are shown more often than they occur.

SMILES	TTR transcr act	others
Cn1cccc1/C=N/n1c(-c2ccc(Cl)cc2)n[nH]c1=S	-5
CC(=O)c1cccc(NC(=O)C2Cc3c(-c4ccccc4)ccnc3O2)c1 (configuration not stated)	-1
O=C(CNC(=O)c1ccccc1F)NCCc1ccc(Cl)cc1Cl	3
Cc1ccc(C)c(NC(=O)Cc2coc3cc4c(cc23)CCC4)c1	-1
COc1ccc(Sc2nnc(-c3ccccc3)cc2C#N)cc1	10*	HuH7 TTR inh=2;TTR up confirm=-1
O=C1CCC(C(=O)OCC(=O)Nc2ccc(SC(F)F)cc2)=NN1	2
CCN1C(=O)[C@H]2[C@@H](c3ccc(SC4CCCCC4)cc3)N3CCCC[C@@]3(C(=O)OC)[C@H]2C1=O	3
CS(=O)(=O)N1CCC(C(=O)Nc2cccc(C(F)(F)F)c2)CC1	0
CCCCn1c(SCC(=O)Nc2oc(C)c3c(C)n[nH]c(=O)c23)nc2cc(S(N)(=O)=O)ccc21	1
O=C(CSc1nnc(-c2cccs2)o1)NCc1ccco1	13*	HuH7 TTR inh=-11;TTR up confirm=1
CC(C)Cc1nnc(NC(=O)CCN2C(=O)c3ccccc3C2=O)s1	0
COc1ccc([C@H]2CC(=O)C[C@@H](CCn3cc(-c4nccn4C)nn3)O2)cc1	2
NC(=O)[C@@H]1CCCN1C(=O)c1cc(COc2ccc3c(c2)CCCC3)on1	10*	HuH7 TTR inh=-8;TTR up confirm=-1
Cc1ccccc1C(=O)NCC(=O)NNC(=O)c1cccc(Cl)c1	19*	HuH7 TTR inh=-12;TTR up confirm=0
COc1ccc(Cl)cc1-c1cc(C(=O)Nc2ccc(C(C)(C)C)cc2)[nH]n1	0
CCCC(=O)C1=C(N2CCCCC2)CC(C)(C)C(C(=O)OC)C1=O (configuration not stated)	1
COc1ccc(CNC(=S)N/N=C/c2ccncc2)cc1	0
CCOc1ccc(NC(=O)CN(C)C(=O)c2ccncc2)cc1OCC	-1
Cc1ccc(S(=O)(=O)Nc2nsc(N)n2)cc1	1
O=C(CNC(=O)C12CC3CC(CC(C3)C1)C2)OCc1ccc(F)cc1Cl	-1
COc1ccc(-c2[nH]c(-c3ccc(SC)cc3)nc2SCC(=O)Nc2nccs2)cc1	-1
CCOC(=O)[C@H]1[C@H]2COc3ccc(Br)cc3[C@@H]2N2C(=O)N(c3ccc(F)cc3)C(=O)[C@@]12C	-2
Cc1c(-c2ccccc2)nc(N)c(C#N)c1-c1cccnc1	12*	HuH7 TTR inh=-6;TTR up confirm=-1
CC1=C2NC(N)=[N+](Cc3ccc4c(c3)OCO4)CC2NOC1 (configuration not stated)	1
O=C(NC1CCCCC1)C1CC(=O)N(c2ccccc2)C1 (configuration not stated)	1
SMILES	TTR transcr act	others
O=C(COc1ccc(S(=O)(=O)N2CCOCC2)cc1)NC1CC1	2
CCOC(=O)c1cnc2c(-c3ccccc3)cnn2c1C	13*	HuH7 TTR inh=-2;TTR up confirm=4
O=C(Nc1ccc2c(c1)OCO2)NC1CCCCN(Cc2cccc(Cl)c2)C1=O (configuration not stated)	1
Cc1cc(C(F)F)n2nc(C(=O)O)nc2n1	0
CC1CCN(c2c(NCC3CCC(C(=O)NCc4ccccc4)CC3)c(=O)c2=O)CC1 (configuration not stated)	-1
COc1ccc(C(=O)CSc2ccc(-c3ccccc3)nn2)cc1	0
CCOC(=O)c1c(C)[nH]c(C)c1C(=O)COC(=O)c1sccc1C	11*	HuH7 TTR inh=-16;TTR up confirm=0
CCCCCC(=O)Nc1ccc(C(=O)CN2C(=O)NC3(CCCCCC3)C2=O)cc1	-2
Cc1cccc(NC(=O)c2nc[nH]c2C(=O)Nc2ccccc2F)c1	0
O=S1(=O)CCSC[C@@H](CNCc2ccco2)N1	-1
CCOC(=O)Cn1c(=O)oc2cc(S(=O)(=O)N3CCN(c4ccccn4)CC3)ccc21	-1
CCc1noc(C)c1C(=O)Nc1cc(S(=O)(=O)N2CCCCC2)ccc1N(C)C	11*	HuH7 TTR inh=-13;TTR up confirm=0
CCOc1ccc(S(=O)(=O)N2CCN(C(=O)Cc3ccc(S(=O)(=O)N4CCOCC4)s3)CC2)cc1	3
Cc1cccc(Oc2nc(-c3ccccc3)cc(C)c2S(C)(=O)=O)c1C	12*	HuH7 TTR inh=-9;TTR up confirm=-1
Nc1ncnc2c1ncn2[C@H]1C[C@H](O)[C@@H](CO)O1	9
Cn1c(N)c(N=O)c(=O)n(C)c1=S	0
O=C(c1ccoc1)N1CCCC(N2CCN(c3cccc(C(F)(F)F)c3)CC2)C1 (configuration not stated)	0
Cc1cc(Br)c(NC(=O)CCNC(=O)OCc2ccccc2)cc1C	0
COc1cccc(NC(=O)CSc2c3c(nc4ccccc24)CCCC3)c1	9.9*	HuH7 TTR inh=-8;TTR up confirm=-2
O=C(/C=C/[C@H]1O[C@@H](n2cnc3c(NC(=O)c4ccccc4)ncnc32)[C@H](O)[C@@H]1O)NCCc1c[nH]c2ccccc12	-1
CNC(=O)CN(Cc1ccccc1)S(=O)(=O)c1ccccc1	2
COc1ccc(-n2c(SCC(=O)Nc3nccs3)nc3c(c2=O)SCC3)cc1	2
CCCOc1ccc(F)cc1-c1cc(C(=O)NCCOC)[nH]n1	1
O=C(/C=C/[C@H]1O[C@@H](n2cnc3c(NC(=O)c4ccccc4)ncnc32)[C@H](O)[C@@H]1O)NCCc1ccc(F)cc1	21*	HuH7 TTR inh=-22;TTR up confirm=0
CCOC(=O)[C@@H]1[C@H]2COc3ccccc3[C@H]2N2C(=O)N(c3cccc(C)c3)C(=O)[C@]12C	2
SMILES	TTR transcr act	others
CC(C)(C)OC(=O)N1CCC(C(=O)Nc2cccc(C(=O)N3CCCC3)c2)CC1	0
Cc1cc(SCC(=O)OC(C)C(=O)N(C)c2ccccc2)nc2ccccc12 (configuration not stated)	-2
COC(=O)[C@H](C)NC(=O)[C@@H]1CC=C[C@@H]2CCN(CCc3ccccc3)C(=O)[C@@H]21	-2
O=C(CCc1ccc(O)cc1)c1c(O)cc(O)cc1O	-3
O=C(O[C@H]1CC[C@@]23CCCN2C(=O)CCC[C@H]3C1)N1CCCC1	1
CCn1c(SCC(=O)Nc2cccc(OC)c2)nc2ccccc2c1=O	-2
CC(C)(C)OC(=O)n1ccc2ccc(-c3ccc4cc[nH]c4c3)cc21	-1
O=C(NC1CCCCN(Cc2ccc(Cl)cc2)C1=O)C1C2CC3CC(C2)CC1C3 (configuration not stated)	-1

Screening data deposited in PubChem by The Scripps Research Institute Molecular Screening Center.
